Each structure is given as a SMILES string. Activity calls are given as the source filed them. Rule for the calls: active = hit-call score of the fitted dose curve at least 0.9, where 1 is the maximum; inactive = score below 0.9.

For orientation: AC50 means the midpoint of the concentration-response curve, whichever way the signal moves.

Read-out in one test: CYP2E1 (gene 1571)
The test is described as follows: LTEA_HepaRG_CYP2E1: Life Technologies and Expression Analysis (LTEA) Assay for CYP2E1 using HepaRG (AID 2283485). The conditions noted are these: mRNA level, 48 h; actives raise or lower the signal. In short, it runs like this: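 Readout is qRT-PCR of CYP2E1 mRNA, normalized to three housekeeping genes and fitted bidirectionally against 0.5% DMSO. HepaRG cells were dosed 48 h at eight concentrations, highest 100 uM with half-log dilutions.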
On to `O=C(O)c1ccccc1`, for which the outcome was inactive.
The same measure, in the same setting: under `CCOC(=O)COc1cc(-n2ncc(C(F)(F)F)c(C)c2=O)c(F)cc1Cl` stands “inactive”; under `CCOC(=O)c1ccc(O)cc1`, “inactive”.
Consider `O=C(Nc1ccc([N+](=O)[O-])cc1Cl)c1cc(Cl)ccc1O`, for which the half-maximal activity concentration (AC50) is 2.07 µM (active).
Same read-out and setting: under `Cc1nn(C)c(Oc2ccccc2)c1C=NOCc1ccc(C(=O)OC(C)(C)C)cc1` stands 2.75 µM (active).
`CCCCCCC(C)OC(=O)COc1nc(F)c(Cl)c(N)c1Cl` (centres undefined): the call was inactive.
Turning to `CCCCC(CC)COC(=O)c1ccccc1C(=O)O` (centres undefined), the AC50 is 76.7 µM (active).
Consider `COc1c(Cl)ccc(Cl)c1C(=O)O`, for which the molecule was classed as inactive.
As to `CC(=O)[C@H]1CC[C@H]2[C@@H]3CCC4=CC(=O)CC[C@]4(C)[C@H]3CC[C@]12C`, the AC50 is 25.7 µM (active).
With `CCC(C)OC(=O)N1CCCCC1CCO` (centres undefined), the call was inactive.
As to `CC(=O)S[C@@H]1CC2=CC(=O)CC[C@]2(C)[C@H]2CC[C@@]3(C)[C@@H](CC[C@@]34CCC(=O)O4)[C@H]12`, the AC50 was 63 µM (active).
As to `CCCCCOC(=O)COc1cc(N2C(=O)C3=C(CCCC3)C2=O)c(F)cc1Cl`, the outcome was inactive.
`S=C([S-])NCCNC(=S)[S-].[Mn+2]`: the AC50 is 3.82 µM (active).
Take `CCCCOC(=O)C(C)Oc1ccc(Oc2ccc(C(F)(F)F)cn2)cc1` (centres undefined): the outcome was inactive.
Turning to `CCCCOCCOCCOCc1cc2c(cc1CCC)OCO2`, the AC50 is 14 µM (active).
For `CC1(C)C(C=C(Cl)Cl)C1C(=O)OCc1cccc(Oc2ccccc2)c1` (centres undefined), the AC50 is 26.2 µM (active).
Consider `COC(=O)c1ccc(I)cc1S(=O)(=O)NC(=O)Nc1nc(C)nc(OC)n1`, for which the molecule was classed as inactive.
Regarding `c1ccc(Nc2ccccc2)cc1`, the molecule was classed as inactive.
For the molecule `CCCCOC(=O)[C@@H](C)Oc1ccc(Oc2ccc(C(F)(F)F)cn2)cc1`, the AC50 is 17 µM (active).
On the same count and under the same terms, under `CCCN(CCC)c1c([N+](=O)[O-])cc(C(F)(F)F)c(N)c1[N+](=O)[O-]` stands 16.2 µM (active).
Take `C[C@]12C[C@H](O)[C@H]3[C@@H](CCC4=CC(=O)CC[C@@]43C)[C@@H]1CC[C@@H]2C(=O)CO`: the outcome was inactive.
Same read-out and setting: under `COCCO` stands “inactive”; under `CCCN(CCC)C(=O)SCC`, “inactive”.
Take `c1ccc2[nH]c(-c3cscn3)nc2c1`: the AC50 is 50 µM (active).
Turning to `CC(C)CCCCCCc1ccc(O)cc1`, the call was inactive.
In the case of `C[C@]12CC[C@@H]3c4ccc(O)cc4C[C@@H](CCCCCCCCCS(=O)CCCC(F)(F)C(F)(F)F)[C@H]3[C@@H]1CC[C@@H]2O` (some centres undefined), the AC50 is 20.2 µM (active).
Still for that read-out and setting: under `N[C@@H](Cc1cc(I)c(Oc2ccc(O)c(I)c2)c(I)c1)C(=O)O` stands 0.00253 µM (active).

Read-out in a further test: CYP4A11 (gene 1579)
Briefly: LTEA_HepaRG_CYP4A11: Life Technologies and Expression Analysis (LTEA) Assay for CYP4A11 using HepaRG (AID 2283486). The conditions noted are these: mRNA level, 48 h; actives raise or lower the signal. In a few lines:
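Human hepatic HepaRG cultures receive duplicate 48 h exposures across a concentration-response series topping at 100 uM. Expression changes in CYP4A11 are measured by qRT-PCR relative to DMSO controls.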
With `O=C(O)c1ccccc1`, the result was inactive.
On the same count and under the same terms, under `CCOC(=O)COc1cc(-n2ncc(C(F)(F)F)c(C)c2=O)c(F)cc1Cl` stands “inactive”.
With `CCOC(=O)c1ccc(O)cc1`, the molecule was classed as inactive.
With `O=C(Nc1ccc([N+](=O)[O-])cc1Cl)c1cc(Cl)ccc1O`, the AC50 was 3.41 µM (active).
Same read-out and setting: under `Cc1nn(C)c(Oc2ccccc2)c1C=NOCc1ccc(C(=O)OC(C)(C)C)cc1` stands 2.99 µM (active).
For the molecule `CCCCCCC(C)OC(=O)COc1nc(F)c(Cl)c(N)c1Cl` (centres undefined), the call was inactive.
As to `CCCCC(CC)COC(=O)c1ccccc1C(=O)O` (centres undefined), the AC50 was 50.8 µM (active).
Consider `COc1c(Cl)ccc(Cl)c1C(=O)O`, for which the outcome was inactive.
Take `CC(=O)[C@H]1CC[C@H]2[C@@H]3CCC4=CC(=O)CC[C@]4(C)[C@H]3CC[C@]12C`: the AC50 was 31.1 µM (active).
Consider `CCC(C)OC(=O)N1CCCCC1CCO` (centres undefined), for which the outcome was inactive.
For `CC(=O)S[C@@H]1CC2=CC(=O)CC[C@]2(C)[C@H]2CC[C@@]3(C)[C@@H](CC[C@@]34CCC(=O)O4)[C@H]12`, the AC50 is 51.8 µM (active).
With `CCCCCOC(=O)COc1cc(N2C(=O)C3=C(CCCC3)C2=O)c(F)cc1Cl`, the molecule was classed as inactive.
For the molecule `S=C([S-])NCCNC(=S)[S-].[Mn+2]`, the AC50 was 3.33 µM (active).
In the case of `CCCCOC(=O)C(C)Oc1ccc(Oc2ccc(C(F)(F)F)cn2)cc1` (centres undefined), the molecule was called inactive.
On the same count and under the same terms, under `CCCCOCCOCCOCc1cc2c(cc1CCC)OCO2` stands “inactive”.
On the same count and under the same terms, under `CC1(C)C(C=C(Cl)Cl)C1C(=O)OCc1cccc(Oc2ccccc2)c1` (centres undefined) stands “inactive”; under `COC(=O)c1ccc(I)cc1S(=O)(=O)NC(=O)Nc1nc(C)nc(OC)n1`, “inactive”; under `c1ccc(Nc2ccccc2)cc1`, “inactive”.
The same measure, in the same setting: under `CCCCOC(=O)[C@@H](C)Oc1ccc(Oc2ccc(C(F)(F)F)cn2)cc1` stands “inactive”.
Regarding `CCCN(CCC)c1c([N+](=O)[O-])cc(C(F)(F)F)c(N)c1[N+](=O)[O-]`, the AC50 is 28.9 µM (active).
Consider `C[C@]12C[C@H](O)[C@H]3[C@@H](CCC4=CC(=O)CC[C@@]43C)[C@@H]1CC[C@@H]2C(=O)CO`, for which the outcome was inactive.
Same read-out and setting: under `COCCO` stands “inactive”.
In the case of `CCCN(CCC)C(=O)SCC`, the molecule was classed as inactive.
For `c1ccc2[nH]c(-c3cscn3)nc2c1`, the molecule was called inactive.
Still for that read-out and setting: under `CC(C)CCCCCCc1ccc(O)cc1` stands “inactive”.
`C[C@]12CC[C@@H]3c4ccc(O)cc4C[C@@H](CCCCCCCCCS(=O)CCCC(F)(F)C(F)(F)F)[C@H]3[C@@H]1CC[C@@H]2O` (some centres undefined): the AC50 was 30.9 µM (active).
`N[C@@H](Cc1cc(I)c(Oc2ccc(O)c(I)c2)c(I)c1)C(=O)O`: the AC50 was 7.94 µM (active).

Values taken from PubChem BioAssay (EPA / NIEHS).
